Measurements published in the supplement of paper PMC9399229.
Where a name gives a salt, the structure may show the parent alone. ± gives the standard deviation of the averaged measurements. Whole data set: some 1,900 compounds, median “relative cell viability (CellTiter-Glo), compound alone” near 1, cut for the lowest 2% near 0.16. The full list was thinned out, with the lowest values kept by preference.

Each compound was assayed on Hep3B (assay: relative cell viability (CellTiter-Glo), compound alone (fraction); higher = more viable cells (less growth inhibition)). Conditions: cabozantinib 0 µM; 4 days.
Work on CNc1nc(Nc2cnn([C@H]3CCN(C4COC4)C[C@@H]3F)c2Cl)ncc1C(F)(F)F yielded a relative cell viability of 1.14 ± 0.02.
Work on Clc1ccc(C2(c3ccc(-c4cn[nH]c4)cc3)CCNCC2)cc1 yielded a relative cell viability of 0.972 ± 0.2.
CC1=C(C(=O)OC2CCCCC2)C(c2ccc([N+](=O)[O-])cc2)C2=C(CC(C)(C)CC2=O)N1 (stereo not drawn) showed a relative cell viability of 1.19 ± 0.022.
Compound COC(=O)C1=CO[C@@H](O[C@@H]2O[C@H](CO)[C@@H](O)[C@H](O)[C@H]2O)[C@@H]2C(CO)=CC[C@H]12 [Geniposide] has a relative cell viability of 1.11 ± 0.078.
For COc1ccc(NS(=O)(=O)c2sc3ccc(Cl)cc3c2C)cc1N1CCNCC1, the relative cell viability was 0.974 ± 0.19.
CCNC(=O)C#Cc1ccc2c(C(=Nc3ccc(CN(C)C)cc3)c3ccccc3)c(O)[nH]c2c1 gave a relative cell viability of 0.278 ± 0.007.
For CCOC(=O)CCNc1cc(N2CCc3ccccc3CC2)nc(-c2ccccn2)n1, the relative cell viability was 0.742 ± 0.084.
Work on Cc1cc(OCc2nnc(SC3CCCC3)n2-c2cccnc2)ccc1-c1ccc(S(C)(=O)=O)cc1 yielded a relative cell viability of 1.07 ± 0.024.
CCOC(=O)Nc1cc(-c2ccc(C)c(NS(C)(=O)=O)c2)nn2c(C)nnc12 [Bromosporine] was tested, and the relative cell viability was 0.851 ± 0.044.
For CCc1c(O)cc(O)c(C(=O)c2ccc(OCCN3CCOCC3)c(OC)c2)c1CC(=O)N(CCOC)CCOC, the relative cell viability was 0.48 ± 0.01.
With COC(=O)C[C@H](NC(=O)[C@H](C)NC(=O)[C@@H](NC(=O)OCc1ccccc1)C(C)C)C(=O)CF the relative cell viability was 1 ± 0.094.
With NC(=O)c1cccc2[nH]c(-c3ccc(C4CCCN4)cc3F)nc12 (stereo not drawn) the relative cell viability was 0.981 ± 0.079.
With NC1=N[C@@](c2cccc(-c3cncnc3)c2)(c2ccnc(C(F)F)c2)c2cccc(F)c21 the relative cell viability was 1.34 ± 0.037.
COc1cccc2c1C(=O)c1c(O)c3c(c(O)c1C2=O)C[C@@](O)(C(=O)CO)C[C@@H]3O[C@H]1C[C@H](N)[C@@H](O)[C@H](C)O1 [Epirubicin HCl] showed a relative cell viability of 0.0641 ± 0.0026.
For COc1cccc2c1C(=O)c1c(O)c3c(c(O)c1C2=O)C[C@@](O)(C(=O)CO)C[C@@H]3O[C@H]1C[C@H](N)[C@H](O)[C@H](C)O1 [Doxorubicin (Adriamycin)], the relative cell viability was 0.144 ± 0.0086.
COc1cccc2c1C(=O)c1c(O)c3c(c(O)c1C2=O)C[C@@](O)(C(=O)CO)C[C@@H]3O[C@H]1C[C@H](N)[C@H](O[C@@H]2CCCCO2)[C@H](C)O1 [Pirarubicin] showed a relative cell viability of 0.157 ± 0.078.
With COc1cccc2c1C(=O)c1c(O)c3c(c(O)c1C2=O)C[C@@](O)(C(C)=O)C[C@@H]3O[C@H]1C[C@H](N)[C@H](O)[C@H](C)O1 [Daunorubicin HCl] the relative cell viability was 0.0682 ± 0.0026.
Compound O=C(O)c1cc(I)ccc1NC(=O)[C@H](Cc1ccccc1)NCc1ccccc1 has a relative cell viability of 1.03 ± 0.032.
With C=CC(=O)N1CCC(Oc2cc3c(Nc4ccc(Cl)c(Cl)c4F)ncnc3cc2OC)CC1 [Poziotinib (HM781-36B)] the relative cell viability was 0.933 ± 0.022.
CN(C)CCN1C(=O)c2cccc3cc(N)cc(c23)C1=O [Amonafide] showed a relative cell viability of 1.22 ± 0.09.
C=CC(=O)Nc1ccc2ncnc(Nc3ccc(OCc4cccc(F)c4)c(Cl)c3)c2c1 gave a relative cell viability of 1.41 ± 0.053.
For NC(=O)Nc1sc(-c2ccc(F)cc2)cc1C(N)=O, the relative cell viability was 1.1 ± 0.043.
Compound COc1cc(C(=O)NC2CCCNC2)cc(OC)c1OC (stereo not drawn) [Troxipide] has a relative cell viability of 1.07 ± 0.12.
Work on NC(=O)Nc1cc(-c2cccc(F)c2)sc1C(=O)N[C@H]1CCCNC1 yielded a relative cell viability of 0.151 ± 0.016.
O=C(NO)c1cccc(C(=O)NCCc2ccccc2)c1 gave a relative cell viability of 1.16 ± 0.059.
COc1cc2ncc(-c3ccccc3)nc2cc1OC [Tyrphostin AG 1296] showed a relative cell viability of 1 ± 0.02.
With Nc1nccc2c1ncn2C1C=C(CO)C(O)C1O (stereo not drawn) [3-Deazaneplanocin A (DZNeP)] the relative cell viability was 0.933 ± 0.013.
Cc1nc(C#Cc2ccnc(Cl)c2)c(C)n1-c1ccc(OC(F)(F)F)cc1 was tested, and the relative cell viability was 1 ± 0.056.
O=C(/C=C/c1ccc2ccccc2n1)c1ccncc1 gave a relative cell viability of 0.167 ± 0.0076.
Compound CCOC(=O)n1ccn(C)c1=S [Carbimazole] has a relative cell viability of 1.02 ± 0.14.
In the case of COc1nc(N)nc2c1ncn2[C@@H]1O[C@H](CO)[C@@H](O)[C@@H]1O [Nelarabine], the relative cell viability is reported as 1.1 ± 0.035.
With COc1ccc(C[C@H](N)C(=O)N[C@H]2[C@@H](O)[C@H](n3cnc4c(N(C)C)ncnc43)O[C@@H]2CO)cc1 [Puromycin 2HCl] the relative cell viability was 0.0517 ± 0.001.
CNc1ncnc2c1ncn2[C@@H]1O[C@H](CO)[C@@H](O)[C@H]1O [N6-methyladenosine (m6A)] was tested, and the relative cell viability was 1.15 ± 0.042.
For c1cc(-c2cnn3cc(-c4ccc(N5CCNCC5)cc4)cnc23)c2cccnc2c1, the relative cell viability was 0.142 ± 0.013.
In the case of COc1ccc(-c2cnc3c(-c4cccc5ncccc45)cnn3c2)cc1, the relative cell viability is reported as 1.31 ± 0.03.
COc1cc(-c2cc(-c3ccc(N4CCNCC4)cc3)cnc2C)cc(OC)c1OC showed a relative cell viability of 0.937 ± 0.023.
CCCNCC(O)COc1ccccc1C(=O)CCc1ccccc1 (stereo not drawn) [Propafenone HCl] was tested, and the relative cell viability was 0.855 ± 0.07.
Cc1cc(-c2ccc(CC(=O)Nc3ccc(-c4cccnc4)cc3)cc2)ccn1 gave a relative cell viability of 1.268 ± 0.0057.
CC(C=CC(=O)NO)=CC(C)C(=O)c1ccc(N(C)C)cc1 (stereo not drawn) [Trichostatin A (TSA)] was tested, and the relative cell viability was 0.131 ± 0.019.
CN1CCN(c2ccc(Nc3cc(-c4cccc(-n5ccc6cc(C7CC7)cc(F)c6c5=O)c4CO)cn(C)c3=O)nc2)CC1 was tested, and the relative cell viability was 1.1 ± 0.14.
Cc1cc(NC(=O)c2cccc(NC(=O)/C=C/CN(C)C)c2)ccc1Nc1nccc(-c2cccnc2)n1 gave a relative cell viability of 0.837 ± 0.011.
Work on O=C(c1cncc(Br)c1)N1CCC(N2CCCC2)CC1 yielded a relative cell viability of 1.03 ± 0.058.
O=C(COc1cccc2c(=O)[nH]ccc12)c1ccccc1 showed a relative cell viability of 1.16 ± 0.033.
